Most compounds without a hit are left out; they make up all but 6.2% or so of the library.
HT1080 IDH1KD tx: qHTS for induction of synthetic lethality in tumor cells producing 2HG: qHTS for the HT-1080-IDH1KD cell line; HT-1080 IDH1 knockdown viability, ATP luminescence, 48 h; Potency, µM (doses to about 46.1 µM), inactives show top-dose activity, negative = toxicity, actives largely listed as cytotoxic; 360,000 tested, 2% active; AID 686971, 2013;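 further: 0% = DMSO wells and -100% = cell-free medium wells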
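In this qHTS, HT-1080 cells depleted of IDH1 are exposed for 48 h at 37 °C to compound titrations. Toxicity is scored from CellTiter-Glo luminescence, with DMSO as full viability and medium alone as none.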
ATXN viability: Viability Counterscreen for Primary qHTS for Inhibitors of ATXN expression; AID 651635, 2014; S2 cells (HEK-293 line with an ATXN2-luciferase reporter) viability, CellTiter-Fluor protease fluorescence, 24 h; Potency, µM (doses to about 56.7 µM), actives largely listed as cytotoxic; 400,000 tested, 0.49% active; further: nearly all actives have a fitted effect of over 40% in size
HT1080NT lethal: qHTS for induction of synthetic lethality in tumor cells producing 2HG: qHTS for the HT-1080-NT fibrosarcoma cell line; 360,000 tested, 1.6% active; Potency, µM (highest dose often 46.1 µM), inactives show top-dose activity, negative = less viability, actives largely listed as cytotoxic; HT-1080-NT fibrosarcoma viability, CellTiter-Glo ATP luminescence, 48 h; AID 686970, 2013;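 further: NT is the 2HG producing partner of a matched IDH1 knockdown line; 0% = DMSO-treated cells and -100% = media-only wells without cells; nearly all actives have a fitted effect of over 55% in size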
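HT-1080-NT fibrosarcoma cells (2HG-overproducing), 750 cells/well in RPMI with 5% FBS, dosed after 2 h and incubated 48 h at 37C. CellTiter-Glo luminescence normalized to DMSO and no-cell wells; concentration-response curves fitted and classed.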
KB-3-1 tox: qHTS assay for MDR1-selective chemotherapeutics: Primary screen using the parental adenocarcinoma cell KB-3-1 | KB-3-1 viability, CellTiter-Glo ATP luminescence, 72 h | Potency, µM (series often up to 46.1 µM), usual class: cytotoxic | 400,000 tested, 1.4% active; further: on the % scale 0 is the no-effect control and ±100 the full control effect; nearly all actives have a fitted effect of over 60% in size
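KB-3-1 cells, DMEM (no phenol red) + 10% FBS; compound by pin transfer, 72 h, 37 °C. Readout: CellTiter-Glo luminescence after 10 min. Data normalized, curve-fitted.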
ATXN2 expr inh: Primary qHTS for Inhibitors of ATXN expression; HEK-293 ATXN2-luciferase reporter, luminescence, 24 h; Potency, µM (top dose mostly 57 µM), inactives show at the highest dose activity change, negative = inhibition, most hits filed as inhibitors; 360,000 tested, 0.72% active; AID 1745845, 2022; further: on the % scale 0 is the no-effect control and ±100 the full control effect; nearly all actives have a fitted effect of over 55% in size
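qHTS (up to 57 uM final) was run with 24 h compound exposure of reporter cells at 37 °C. Each well was multiplexed: SteadyGlo luminescence measured ATXN2-luciferase expression after a fluorogenic Gly-Phe-AFC viability readout (25 uM final).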
KB-V1 cytotox: qHTS assay for MDR1-selective chemotherapeutics: Primary screen using the drug-selected MDR subline cells KB-V1 | KB-V1 MDR cells viability, CellTiter-Glo, 72 h | Potency, µM (top dose mostly 46.1 µM), actives largely listed as cytotoxic | AID 1347076, 2019 | 400,000 tested, 3.4% active; further: on the % scale 0 is the no-effect control and ±100 the full control effect; nearly all actives have a fitted effect of over 60% in size
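Drug-selected KB-V1 cells, grown in DMEM lacking phenol red with 10% FBS, receive compound titrations; after three days at 37 degrees C, surviving cell ATP is quantified by CellTiter-Glo luminescence and responses normalized and curve-fitted.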
The depositor's hits bear a star; i = inactive; ? = inconclusive; · = no result shown; [ ] = dose if it differs, or a comment. The call rests on the fitted dose curve; in most records, active means well fitted curve in the direction sought with a large enough effect; inconclusive means small, poorly fitted or top-dose-only effect, or another doubt; inactive means no such curve, though single readings can be large; an effect the other way counts as inactive or inconclusive. Potency means the concentration at half of the fitted maximal effect.

SMILES | HT1080 IDH1KD tx | ATXN viability | HT1080NT lethal | KB-3-1 tox | ATXN2 expr inh | KB-V1 cytotox
CCN(CC)c1ccc(NC(=O)c2ccccc2F)cc1 | 16.4µM* | i | ? | 16.4µM* | 19.1% | ?
COCc1ccc(CN2CCC(C(=O)Nc3cccc(-c4cccc(Cl)c4)c3)CC2)o1 | 16.4µM* | ? | 14.6µM* | ? | ? | ?
O=C(Nc1ccc(Cl)cn1)c1ccccc1F | -26.7% | i | ? | 23.1µM* | 35.1% | ?
COC(=O)NC(NC(=S)Nc1cccc(C)c1)C(Cl)(Cl)Cl (centres undefined) | -7.9% | ? | -27.2% | i | -15.5% | i
COc1ccc(OC)c(S(=O)(=O)ON2C(=O)c3ccccc3C2=O)c1 | 4.11µM* | ? | ? | ? | -18.0% | i
Cc1ccc(S(=O)(=O)N2CCOCC2)cc1NC(=O)CN1CCC(Cc2ccccc2)CC1 | -7.7% | i | -23.4% | 20.6µM* | ? | i
C=CC[C@H](CC(=O)N(CCO)Cc1ccccc1)C(=O)N[C@H](COC(=O)[C@H](CC=C)CC(=O)OC(C)(C)C)Cc1ccccc1 | -12.9% | 22.4µM* | -13.0% | i | -2.3% | i
O=C(CSc1nnc(CNC(=O)C23CC4CC(CC(C4)C2)C3)n1-c1ccc(F)cc1)Nc1ccccc1 | -26.9% | i | -21.4% | i | 14.4% | ?
COc1ccc(OC)c(S(=O)(=O)N2CCN(c3ccccc3)CC2)c1 | 7.1% | · | 9.8% | i | 51.5% | i
CCC1(C2CCN(Cc3cc4ccccc4o3)CC2)NC(=O)N(CC2COc3ccccc3O2)C1=O (centres undefined) | · | i | · | · | · | ·
CCn1cc(C(=O)NCc2ccco2)c(=O)c2cc(S(=O)(=O)N3CC(C)CC(C)C3)ccc21 (centres undefined) | 5.8µM* | i | 4.11µM* | 5.8µM* | ? | ?
CCOc1ccc(-n2c(SCc3nc(-c4ccc(OC)cc4)no3)nnc2-c2ccncc2)cc1 | · | ? | · | i | ? | i
COc1ccc(CNC(=O)/C=C/c2ccccc2[N+](=O)[O-])cc1 | 1.5% | i | -16.1% | i | · | i
O=C(COc1ccccc1F)Nc1ccc(Cl)c(-c2nc3ccccc3[nH]2)c1 | · | · | · | i | ? | ?
Nc1ccc2cc3ccc(N)cc3nc2c1 | · | ? | · | · | 2.51µM* | ·
C=CCCC(=O)Nc1nc(C)c(-c2csc(Nc3cc(Cl)ccc3OC)n2)s1 | ? | ? | -9.3% | ? | -26.0% | ?
N#Cc1cc2cc(Cl)ccc2[nH]c1=O | 6.7% | i | 9.4% | 4.61µM* | 17.7% | i
CCc1ccccc1NC(=O)c1ccc(Cn2nc(N3CCN(c4ccccc4)CC3)ccc2=O)o1 | · | ? | · | i | 20µM* | i
CCN(CC)C(=O)Oc1ccc2c(=O)c(-c3ccc(OC)cc3)c(C)oc2c1 | -21.5% | ? | -4.0% | i | -26.5% | 9.2µM*
COc1ccccc1NC(=O)CSc1oc(-c2ccc(F)cc2)nc1S(=O)(=O)c1ccc(Br)cc1 | · | i | · | i | 12.6% | i
O=S(=O)(c1ccccc1C(F)(F)F)N1CCC(n2cnc3ccccc32)CC1 | -4.7% | i | 1.0% | i | -10.6% | 9.2µM*
O=C(C[n+]1cnn(CC(=O)c2ccc(Cl)cc2Cl)c1)c1ccc([N+](=O)[O-])cc1 | -14.1% | i | -15.5% | 18.4µM* | -16.6% | i
CC(=O)Nc1ccc(NC(=O)C2Cc3c(-c4ccco4)ccnc3O2)cc1 (centres undefined) | -1.4% | i | 1.0% | i | 2.5% | i
O=c1[nH]ncc(N/N=C\c2ccncc2)c1Cl | 2.2% | i | 5.6% | i | 9.2% | 20.6µM*
CC(C)c1ccc(/C=C(\c2nc3ccccc3[nH]2)S(=O)(=O)c2ccccc2)cc1 | 3.26µM* | ? | 5.17µM* | ? | ? | 2.59µM*
SMILES | HT1080 IDH1KD tx | ATXN viability | HT1080NT lethal | KB-3-1 tox | ATXN2 expr inh | KB-V1 cytotox
CC(=O)Nc1ccc(S(=O)(=O)NNC(=O)NC23CC4CC(CC(C4)C2)C3)cc1 | -17.7% | i | -6.9% | i | 10.3% | i
CC(C)CCNC(=O)C(c1ccco1)N(Cc1cccs1)C(=O)Cn1nnc2ccccc21 (centres undefined) | 4.6% | i | -0.9% | i | 3.0% | 5.17µM*
N#C/C(=C/c1ccc(O)c([N+](=O)[O-])c1)C(=O)Nc1ccccc1 | 8.2µM* | ? | ? | 18.4µM* | ? | ?
CN(C)c1ccc(/C=C/c2ccc3cc(F)ccc3n2)cc1 | · | · | · | i | · | i
Cc1ccc(Cl)cc1N1CCN(C(=O)c2sc3nc4n(c(=O)c3c2C)CCC4)CC1 | · | · | · | i | · | i
CN(CCCC(=O)O)c1ccc(N=Nc2ccc([N+](=O)[O-])cc2)cc1 | -22.2% | 14.1µM* | -3.9% | ? | · | i
O=C(c1cccs1)N1CCN(c2ccccc2)CC1 | 14.7% | i | 41.5% | i | 7.8% | i
Cc1cc(C(=O)COc2ccccc2C(N)=O)c(C)n1C | 3.8% | i | 5.4% | i | 7.9% | ?
CCOc1ccc(NC(=O)CN(C)C(=O)c2csc3c2CCCC3)cc1OCC | -0.7% | i | -2.1% | i | -3.7% | 14.6µM*
C/C(CC(=O)NCc1ccco1)=N\NC(=O)COc1ccc(Cl)cc1Cl | ? | i | 20.6µM* | ? | 14.9%[11.3 µM] | ?
COc1ccccc1-n1cnc(N)c1C(=O)c1ccccc1 | 25.9µM* | i | ? | i | -22.2% | i
COc1cc(C#N)ccc1OCC(=O)Nc1cccc(S(=O)(=O)N2CCCC2)c1 | -0.1% | i | -10.1% | i | · | 16.4µM*
COc1cccc(-c2cc(NC=O)c3ncc(-c4cc(OC)c(OC)c(OC)c4)n3c2)c1 | ? | ? | ? | 1.03µM* | -29.4% | 2.06µM*
O=C(CCCC(=O)Nc1cccc(Br)c1)N/N=C/c1cc([N+](=O)[O-])ccc1O | ? | i | -26.5% | ? | ? | i
O=C(Nc1cccnc1)c1cc(-c2ccccc2)on1 | -16.3% | i | -3.2% | i | 16.2% | i
COc1cccc(/C=N/NC(=O)c2ccc(=O)n(C)c2)c1O | ? | · | ? | i | 15µM* | i
